PubChem BioAssay AID463173 (ICCB-Longwood Screening Facility, Harvard Medical School, 2010)
Among all 52,000 compounds or so, about 1,700 (3.3%) were called active. The sample holds actives, similar compounds and a random draw of the others, so the mix is not that of the screen. Unmarked numbers belong to inactive results. Rule as the data show it: active = survival mostly below about 52% (no sharp cut-off); inactive = mostly above about 56%.

Test system: Wild type
Assay: growth inhibition of S. aureus wild type versus tarO mutant, primary screen, teichoic acid synthesis inhibitors, RN4220, OD600 (AID 463173)
Conditions: S. aureus RN4220 wild type/DeltatarO growth, OD600, 18 h, active compounds read low, screened at 18.75 µg/mL (by protocol)

Structure (SMILES) | survival
O=C(CNc1ccccc1Cl)N/N=C1\CCCc2ccccc21 | 105%
Cc1ccc2c(c1C)NC(=O)CC2c1ccc(Cl)cc1Cl (stereo not drawn) | 1% (active)
Clc1ccccc1Nc1ncnc2c1nc1n2CCCCC1 | 0% (active)
CCCCc1nn2c(=O)cc(COC(=O)c3ccccc3C)nc2s1 | 72%
CCc1cccc(NC(=O)Cn2c(=O)ccc3cc(S(=O)(=O)N4CCC(C)CC4)ccc32)c1 | 129%
COc1ccc(CC(=O)NCc2ccc3c(c2)CCN3C(=O)c2cccc(C)c2)cc1 | -6% (active)
CN(Cc1ccccc1)C(=O)CSc1nc(-c2ccc(F)cc2)cc(C(F)(F)F)n1 | -4% (active)
O=C(CCn1cnc2onc(-c3ccc(F)cc3)c2c1=O)N1CCN(c2ccc(F)cc2)CC1 | 98%
COc1ccc(Cl)cc1NC(=O)Cn1c(=O)n(Cc2ccco2)c(=O)c2ccc(C(=O)NC3CCCC3)cc21 | 87%
O=C(CC1N=C2c3ccccc3N=C(SCC(=O)Nc3ccccc3F)N2C1=O)NCc1cccs1 (stereo not drawn) | 73%
COC(=O)c1c(NC(=O)COc2ccc(C)cc2Br)sc2c1CCCC2 | 44%
Cc1ccc(C)c(N2CCN(C(=O)NC3CCCCC3)CC2)c1 | 103%
COc1ccc(-c2c[n+](=O)c3c(n2[O-])CCC3)cc1 | 103%
CCSc1nnc2n(-c3ccccc3)c(=O)c3c4c(sc3n12)CCCC4 | 108%
COc1ccccc1N1CCN(CC(O)COc2cc(C)cc(C)c2)CC1 (stereo not drawn) | 82%
O=C(Nc1c(C(=O)Nc2ccc(F)cc2)oc2ccccc12)c1ccccc1F | 30%
Cc1ccc(CCNC(=O)Cn2nc(-c3ccc(C)cc3)ccc2=O)cc1 | -3% (active)
CCOC(=O)c1c(C)oc2ncnc(Nc3ccc(OCC)cc3)c12 | 72%
Cc1cc(C)c(NC(=O)CSc2nc3ccccc3nc2N2CCCCC2)c(C)c1 | 38%
CCc1ccc(CNC(=O)CN2C(=O)CSc3c2c(C)nn3-c2ccccc2)cc1 | 125%

Structure (SMILES) | survival
CCOC(=O)c1cc(S(=O)(=O)N2CCN(c3ccccc3OC)CC2)[nH]n1 | 124%
Cc1nn2c(-c3ccccc3)cc(-c3ccccc3)nc2c1-c1ccc(Cl)cc1 | 86%
O=C(Cn1cnc(S(=O)(=O)N2CCCC2)c1)Nc1ccc(OC(F)(F)F)cc1 | 84%
CCN(CC)S(=O)(=O)N1CCN(S(=O)(=O)N2CCOCC2)CC1 | 118%
Oc1c(C(c2ccccc2Cl)N2CCOCC2)sc2nc(-c3ccco3)nn12 (stereo not drawn) | -2% (active)
Cc1ccc(NC(=O)C2CCN(c3nn4cc(-c5ccc(C)cc5)nc4s3)CC2)cc1 | 60%
CCCCn1c(CCCN2C(=O)c3ccccc3C2=O)nc2ccccc2c1=O | 104%
CC1CCCN(Cc2c(O)ccc3c(=O)c(-c4ccc(Cl)cc4)c(C(F)(F)F)oc23)C1 (stereo not drawn) | 71%
Cc1ccc(-n2ncc(C(=O)Nc3ccc4c(c3)OCCO4)c2C2CCN(C(=O)OC(C)(C)C)CC2)cc1C | 82%
COc1ccccc1NC(=O)C(Cc1ccccc1)NS(=O)(=O)c1ccc2c(c1)CCN2C(C)=O (stereo not drawn) | 80%
CCC(C(=O)Nc1ccc(C(C)=O)cc1)n1cnc2nc3c(cc2c1=O)CCCC3 (stereo not drawn) | 63%
COc1ccc(OC)c(CC2C(=O)Nc3ccc(Br)cc32)c1 (stereo not drawn) | 84%
CCc1ccc(C2=C(C)C(N3CCC(C(=O)NCc4ccc(C)o4)CC3)=NS2(=O)=O)cc1 | 63%
CCCCn1cnc2cc(NCc3ccc(OCC)cc3)ccc21 | 4% (active)
Cc1ccc(Cl)cc1N1CCN(C(=O)c2c(C)oc3ncnc(N4CCOCC4)c23)CC1 | 69%
O=C(CCc1ccccc1)NC1CC(=O)N(c2cccc(F)c2)C1 (stereo not drawn) | 81%
COc1ccccc1OC(C)C(=O)N1CCN(CCc2ccccn2)CC1 (stereo not drawn) | 82%
COC(=O)c1sccc1S(=O)(=O)N(CC(=O)Nc1cc(C)ccc1C)c1ccc(C)c(C)c1 | 78%
COC(=O)c1ccccc1NC(=O)NCCc1c(C)nn(C)c1C | 82%
Cc1ccc(C(=O)N2CCC(C(N)=O)CC2)cc1NC(=O)c1nsc2ccccc12 | 72%

Structure (SMILES) | survival
CCCCNc1nc2ccccc2c2nc(-c3ccccc3)nn12 | -1% (active)
O=C1CC(c2ccccc2)Sc2ccccc2N1Cc1ccccc1F (stereo not drawn) | 96%
Cc1cc(C)cc(NC(=O)CSc2oc(-c3cccs3)nc2S(=O)(=O)c2ccc(Br)cc2)c1 | 75%
CCc1nn(CC(=O)Nc2ccc(C)cc2C)c(=O)c2cc3sccc3n12 | 90%
Cc1cccc(N(C)C(=O)Cn2cnc3nc4c(cc3c2=O)CCCC4)c1 | -1% (active)
CCCN(CCC)CCCNC(=O)c1cc2c(-c3ccc(Cl)cc3)nn(C)c2s1 | 95%
Cn1cnnc1SCC(=O)Nc1ccc(C#N)cc1 | 71%
CCOC(=O)C1CCN(c2ncnc3c2nnn3C)CC1 | 10% (active)
CCc1ccc(CNC(=O)c2cc3cc(S(=O)(=O)N4CCCCC4)ccc3n2C)cc1 | 47%
O=C(Nc1sc2c(c1C(=O)N1CCCCC1)CCCC2)c1ccccc1Cl | 75%
COc1ccc(-c2nnc(SCC(=O)Nc3cccc(C(F)(F)F)c3)nc2-c2ccc(OC)cc2)cc1 | 79%
CCC(C)c1ccc(OCC(=O)Nc2ccc(-c3nc4ncccc4o3)cc2)cc1 (stereo not drawn) | 60%
Cc1ccc(NC(=O)c2c(C)nn(-c3ccccc3)c2-n2cccc2)c(Cl)c1 | 78%
COc1ccc(-c2noc(CCC(=O)N(C)c3ccccc3C)n2)cc1 | 71%
Cc1ccc(NC(=O)c2ccc(NC(=O)N3CCSc4ncccc43)cc2)c(C)c1 | 82%
O=c1nc2c(-c3ccc(F)cc3Cl)n[nH]n2c2ccccc12 | 72%
COc1ccc(NC(=O)c2cc3c(=O)n(Cc4cccs4)ccc3nc2C)c(OC)c1 | 83%
O=C(Cc1ccccc1)Nc1sc2c(c1C(=O)Nc1cccc(Cl)c1)CCCCC2 | 91%
